We go through five compounds from ChEMBL document CHEMBL1961873, “Compounds: GSK PKIS; Assays: Nanosyn kinase panel” (2012).

Test [1] concerns the target T1, Serine/threonine-protein kinase Nek9 (Homo sapiens) (UniProt Q8TD19).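 Further: each value is a mean percent inhibition of NEK9.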
T1 sequence (whole entry): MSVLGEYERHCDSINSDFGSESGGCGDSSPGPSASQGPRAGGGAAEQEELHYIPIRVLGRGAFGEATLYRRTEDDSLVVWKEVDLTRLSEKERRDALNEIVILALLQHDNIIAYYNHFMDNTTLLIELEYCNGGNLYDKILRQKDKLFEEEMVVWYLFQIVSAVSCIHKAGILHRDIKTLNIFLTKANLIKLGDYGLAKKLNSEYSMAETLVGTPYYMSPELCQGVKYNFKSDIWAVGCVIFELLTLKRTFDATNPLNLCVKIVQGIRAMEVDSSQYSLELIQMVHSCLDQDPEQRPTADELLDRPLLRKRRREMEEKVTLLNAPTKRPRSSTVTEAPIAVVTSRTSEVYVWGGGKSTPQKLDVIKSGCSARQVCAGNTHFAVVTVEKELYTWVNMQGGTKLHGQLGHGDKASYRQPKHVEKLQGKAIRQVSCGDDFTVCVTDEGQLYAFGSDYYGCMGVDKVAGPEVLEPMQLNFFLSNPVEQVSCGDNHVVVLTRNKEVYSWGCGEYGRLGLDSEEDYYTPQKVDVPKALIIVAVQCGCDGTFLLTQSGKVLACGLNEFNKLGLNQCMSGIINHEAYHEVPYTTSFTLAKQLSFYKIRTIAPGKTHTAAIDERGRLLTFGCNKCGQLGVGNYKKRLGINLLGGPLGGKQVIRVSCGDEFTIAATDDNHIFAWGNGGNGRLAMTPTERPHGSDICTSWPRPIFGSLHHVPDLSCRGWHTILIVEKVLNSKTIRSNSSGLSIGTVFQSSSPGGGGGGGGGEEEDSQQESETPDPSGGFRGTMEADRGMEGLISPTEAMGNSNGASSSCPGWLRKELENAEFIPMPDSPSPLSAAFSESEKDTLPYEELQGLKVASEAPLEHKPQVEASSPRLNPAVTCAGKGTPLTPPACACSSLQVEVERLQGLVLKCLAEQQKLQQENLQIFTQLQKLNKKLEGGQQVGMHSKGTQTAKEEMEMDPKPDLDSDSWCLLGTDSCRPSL
Particulars: at 1 µM.

For test [2], the target named is Serine/threonine-protein kinase PLK1 (Homo sapiens) (UniProt P53350). The note with it: at 0.1 µM.
Test [3] shares this target. The note with it: at 1 µM.
In test [4] the target is T2, Dual specificity protein kinase TTK (Homo sapiens) (UniProt P33981).
T2 sequence (whole entry): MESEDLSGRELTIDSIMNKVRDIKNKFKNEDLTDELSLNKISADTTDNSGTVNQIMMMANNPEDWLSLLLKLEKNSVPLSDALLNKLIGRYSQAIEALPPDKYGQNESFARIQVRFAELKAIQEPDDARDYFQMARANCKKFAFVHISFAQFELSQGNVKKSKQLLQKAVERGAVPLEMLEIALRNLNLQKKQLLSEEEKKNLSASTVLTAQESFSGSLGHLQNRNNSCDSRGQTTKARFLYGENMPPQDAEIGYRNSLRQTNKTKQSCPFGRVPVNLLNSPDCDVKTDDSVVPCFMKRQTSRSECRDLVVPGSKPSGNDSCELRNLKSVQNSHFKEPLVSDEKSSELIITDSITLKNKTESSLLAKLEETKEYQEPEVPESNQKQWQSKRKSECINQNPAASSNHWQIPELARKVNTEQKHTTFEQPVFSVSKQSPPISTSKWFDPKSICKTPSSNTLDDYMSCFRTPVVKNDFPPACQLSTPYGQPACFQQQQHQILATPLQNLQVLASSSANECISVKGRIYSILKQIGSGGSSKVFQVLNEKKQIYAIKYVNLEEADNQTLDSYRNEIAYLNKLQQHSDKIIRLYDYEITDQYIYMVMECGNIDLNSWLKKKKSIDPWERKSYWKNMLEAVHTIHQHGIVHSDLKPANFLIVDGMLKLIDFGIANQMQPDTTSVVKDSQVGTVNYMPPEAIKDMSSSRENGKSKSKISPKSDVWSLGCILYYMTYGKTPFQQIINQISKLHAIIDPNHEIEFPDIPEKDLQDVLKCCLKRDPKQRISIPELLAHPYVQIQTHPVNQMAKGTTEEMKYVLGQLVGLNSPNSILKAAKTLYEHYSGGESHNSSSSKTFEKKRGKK
Particulars: at 0.1 µM.

The subject of test [5] is T3, Receptor-type tyrosine-protein kinase FLT3 (Homo sapiens), P36888 [D835Y].
T3 sequence (whole entry): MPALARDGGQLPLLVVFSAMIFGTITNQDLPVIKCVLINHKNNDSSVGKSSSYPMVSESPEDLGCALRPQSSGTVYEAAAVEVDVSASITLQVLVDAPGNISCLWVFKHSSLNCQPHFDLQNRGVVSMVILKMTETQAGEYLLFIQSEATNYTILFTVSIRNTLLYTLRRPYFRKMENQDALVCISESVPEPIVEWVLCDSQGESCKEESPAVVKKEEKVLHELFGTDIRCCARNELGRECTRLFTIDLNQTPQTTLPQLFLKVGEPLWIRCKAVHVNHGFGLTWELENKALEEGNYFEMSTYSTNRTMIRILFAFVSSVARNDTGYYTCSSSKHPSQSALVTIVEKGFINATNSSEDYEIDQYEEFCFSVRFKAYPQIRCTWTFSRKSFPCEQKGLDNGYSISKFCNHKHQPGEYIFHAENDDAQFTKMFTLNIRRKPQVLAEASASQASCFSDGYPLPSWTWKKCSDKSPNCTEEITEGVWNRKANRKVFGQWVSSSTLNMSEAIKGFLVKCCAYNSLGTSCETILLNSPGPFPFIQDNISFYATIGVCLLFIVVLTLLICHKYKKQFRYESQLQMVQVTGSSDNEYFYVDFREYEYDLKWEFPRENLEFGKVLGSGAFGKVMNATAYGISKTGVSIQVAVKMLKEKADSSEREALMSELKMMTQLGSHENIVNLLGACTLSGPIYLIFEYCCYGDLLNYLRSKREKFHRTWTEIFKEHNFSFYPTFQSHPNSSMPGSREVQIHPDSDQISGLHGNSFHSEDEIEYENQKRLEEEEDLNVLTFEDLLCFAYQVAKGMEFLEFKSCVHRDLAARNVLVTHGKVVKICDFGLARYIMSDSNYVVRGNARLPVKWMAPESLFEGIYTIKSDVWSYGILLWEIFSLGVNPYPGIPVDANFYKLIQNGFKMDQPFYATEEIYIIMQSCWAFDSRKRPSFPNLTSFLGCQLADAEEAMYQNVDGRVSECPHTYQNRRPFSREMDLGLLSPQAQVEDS
Particulars: at 1 µM.

The target of test [6] is Vascular endothelial growth factor receptor 3 (Homo sapiens) (UniProt P35916). Particulars: at 0.1 µM.
Test [7] shares this target. The note with it: at 1 µM.
The target in test [8] is Macrophage colony-stimulating factor 1 receptor (Homo sapiens) (UniProt P07333). Particulars: at 0.1 µM.
The target is the same in test [9]. Particulars: at 1 µM.
The target of test [10] is Tyrosine-protein kinase Fyn (Homo sapiens) (UniProt P06241). Particulars: at 0.1 µM.
Test [11] shares this target. The note with it: at 1 µM.
In test [12] the target is Tyrosine-protein kinase HCK (Homo sapiens) (UniProt P08631). Particulars: at 0.1 µM.
For test [13] the target is unchanged. The note with it: at 1 µM.
The target in test [14] is Insulin-like growth factor 1 receptor (Homo sapiens) (UniProt P08069). Particulars: at 0.1 µM.
Test [15] shares this target. The note with it: at 1 µM.
In test [16] the target is Insulin receptor (Homo sapiens) (UniProt P06213). Particulars: at 0.1 µM.
For test [17] the target is unchanged. The note with it: at 1 µM.
The target in test [18] is Insulin receptor-related protein (Homo sapiens) (UniProt P14616). Particulars: at 0.1 µM.
Test [19] shares this target. Particulars: at 1 µM.
Test [20] has as its target T4, Tyrosine-protein kinase ITK/TSK (Homo sapiens) (UniProt Q08881).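 Further: mean percent inhibition of ITK from the GSK PKIS screen.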
T4 sequence (whole entry): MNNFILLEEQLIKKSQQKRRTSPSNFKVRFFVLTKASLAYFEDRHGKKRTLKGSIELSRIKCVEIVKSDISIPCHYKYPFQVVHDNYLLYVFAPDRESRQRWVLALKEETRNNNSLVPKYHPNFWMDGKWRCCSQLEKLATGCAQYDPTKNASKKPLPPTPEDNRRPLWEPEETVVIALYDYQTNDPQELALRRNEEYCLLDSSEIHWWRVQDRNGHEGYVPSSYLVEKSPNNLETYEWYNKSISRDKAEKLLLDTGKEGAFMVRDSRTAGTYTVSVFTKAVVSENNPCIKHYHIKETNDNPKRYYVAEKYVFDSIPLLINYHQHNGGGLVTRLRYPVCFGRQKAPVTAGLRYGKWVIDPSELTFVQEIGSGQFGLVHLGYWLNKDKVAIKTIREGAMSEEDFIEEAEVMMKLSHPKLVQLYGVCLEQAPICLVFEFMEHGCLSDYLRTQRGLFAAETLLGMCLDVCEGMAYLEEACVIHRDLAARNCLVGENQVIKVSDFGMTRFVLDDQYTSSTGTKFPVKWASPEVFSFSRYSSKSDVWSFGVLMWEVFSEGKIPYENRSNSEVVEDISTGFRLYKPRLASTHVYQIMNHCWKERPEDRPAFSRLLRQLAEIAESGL
The note with it: at 0.1 µM.

The structures appear in SMILES notation.

Tyrosine-protein kinase HCK (Homo sapiens), sequence (P08631 2-526 limits assumed): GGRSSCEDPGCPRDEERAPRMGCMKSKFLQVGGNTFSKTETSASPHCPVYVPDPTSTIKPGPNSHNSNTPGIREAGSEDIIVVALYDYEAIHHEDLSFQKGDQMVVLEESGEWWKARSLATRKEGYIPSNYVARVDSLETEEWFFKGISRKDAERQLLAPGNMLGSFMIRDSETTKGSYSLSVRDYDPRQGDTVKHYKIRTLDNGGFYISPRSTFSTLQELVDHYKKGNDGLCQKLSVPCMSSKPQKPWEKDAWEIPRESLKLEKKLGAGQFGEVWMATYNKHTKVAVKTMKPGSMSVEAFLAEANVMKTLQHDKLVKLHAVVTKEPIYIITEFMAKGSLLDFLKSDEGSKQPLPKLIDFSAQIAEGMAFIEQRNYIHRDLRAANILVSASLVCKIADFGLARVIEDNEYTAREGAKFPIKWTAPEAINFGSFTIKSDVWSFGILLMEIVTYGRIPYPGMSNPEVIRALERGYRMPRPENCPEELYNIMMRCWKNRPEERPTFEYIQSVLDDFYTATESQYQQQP
Insulin receptor (Homo sapiens), sequence (P06213 28-758 limits assumed): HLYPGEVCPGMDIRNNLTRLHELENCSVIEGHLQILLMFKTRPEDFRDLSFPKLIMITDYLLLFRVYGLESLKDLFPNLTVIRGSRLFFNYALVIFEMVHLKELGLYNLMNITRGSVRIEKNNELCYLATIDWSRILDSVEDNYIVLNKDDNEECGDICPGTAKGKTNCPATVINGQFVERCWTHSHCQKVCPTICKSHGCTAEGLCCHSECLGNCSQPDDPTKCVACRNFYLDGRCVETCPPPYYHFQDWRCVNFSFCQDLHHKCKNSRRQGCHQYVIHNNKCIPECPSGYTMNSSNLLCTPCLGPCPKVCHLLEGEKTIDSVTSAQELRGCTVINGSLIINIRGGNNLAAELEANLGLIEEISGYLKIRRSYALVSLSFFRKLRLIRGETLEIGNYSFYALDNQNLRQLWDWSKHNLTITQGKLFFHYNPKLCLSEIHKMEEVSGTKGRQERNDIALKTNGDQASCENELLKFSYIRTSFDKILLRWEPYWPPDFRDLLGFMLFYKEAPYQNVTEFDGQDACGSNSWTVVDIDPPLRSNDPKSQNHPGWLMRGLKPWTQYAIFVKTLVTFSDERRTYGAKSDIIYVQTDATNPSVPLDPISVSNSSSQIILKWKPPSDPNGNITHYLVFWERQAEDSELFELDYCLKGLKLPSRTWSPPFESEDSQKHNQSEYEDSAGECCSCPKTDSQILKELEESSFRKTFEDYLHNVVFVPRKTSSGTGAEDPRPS
Insulin receptor (Homo sapiens), sequence (P06213 763-1382 limits assumed): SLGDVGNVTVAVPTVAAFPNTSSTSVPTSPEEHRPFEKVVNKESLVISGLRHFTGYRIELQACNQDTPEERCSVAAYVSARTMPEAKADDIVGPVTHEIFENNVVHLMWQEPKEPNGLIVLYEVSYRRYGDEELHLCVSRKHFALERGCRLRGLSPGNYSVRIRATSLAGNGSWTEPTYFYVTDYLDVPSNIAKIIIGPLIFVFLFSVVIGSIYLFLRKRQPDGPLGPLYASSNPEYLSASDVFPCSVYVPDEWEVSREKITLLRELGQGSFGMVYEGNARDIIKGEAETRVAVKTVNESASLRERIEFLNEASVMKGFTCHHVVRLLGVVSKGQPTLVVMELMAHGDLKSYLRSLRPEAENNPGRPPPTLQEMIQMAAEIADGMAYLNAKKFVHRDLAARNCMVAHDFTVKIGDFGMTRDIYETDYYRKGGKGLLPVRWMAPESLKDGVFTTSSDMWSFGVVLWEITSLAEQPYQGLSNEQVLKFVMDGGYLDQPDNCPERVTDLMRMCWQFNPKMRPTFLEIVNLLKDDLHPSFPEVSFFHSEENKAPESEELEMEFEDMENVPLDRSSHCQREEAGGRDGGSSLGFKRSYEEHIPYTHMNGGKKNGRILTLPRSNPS
Insulin receptor-related protein (Homo sapiens), sequence (P14616 27-742 limits assumed): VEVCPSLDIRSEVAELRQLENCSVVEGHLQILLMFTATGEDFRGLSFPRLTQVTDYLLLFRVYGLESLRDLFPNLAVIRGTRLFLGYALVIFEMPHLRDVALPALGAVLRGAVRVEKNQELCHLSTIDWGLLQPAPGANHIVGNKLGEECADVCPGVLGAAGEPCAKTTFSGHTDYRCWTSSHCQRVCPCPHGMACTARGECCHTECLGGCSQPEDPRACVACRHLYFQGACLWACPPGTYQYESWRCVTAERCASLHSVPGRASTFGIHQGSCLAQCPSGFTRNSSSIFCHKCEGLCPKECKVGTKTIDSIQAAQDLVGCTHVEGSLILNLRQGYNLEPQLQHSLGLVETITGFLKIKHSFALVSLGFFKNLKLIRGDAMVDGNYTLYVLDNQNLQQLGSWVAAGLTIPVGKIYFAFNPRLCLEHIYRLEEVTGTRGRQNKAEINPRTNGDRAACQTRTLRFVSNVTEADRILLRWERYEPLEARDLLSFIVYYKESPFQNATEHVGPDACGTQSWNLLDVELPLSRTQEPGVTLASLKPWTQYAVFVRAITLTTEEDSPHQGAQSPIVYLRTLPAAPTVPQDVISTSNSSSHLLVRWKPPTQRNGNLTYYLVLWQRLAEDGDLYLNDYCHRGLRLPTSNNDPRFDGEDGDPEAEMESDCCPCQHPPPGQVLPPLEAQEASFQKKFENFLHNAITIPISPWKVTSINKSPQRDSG
Insulin receptor-related protein (Homo sapiens), sequence (P14616 747-1297 limits assumed): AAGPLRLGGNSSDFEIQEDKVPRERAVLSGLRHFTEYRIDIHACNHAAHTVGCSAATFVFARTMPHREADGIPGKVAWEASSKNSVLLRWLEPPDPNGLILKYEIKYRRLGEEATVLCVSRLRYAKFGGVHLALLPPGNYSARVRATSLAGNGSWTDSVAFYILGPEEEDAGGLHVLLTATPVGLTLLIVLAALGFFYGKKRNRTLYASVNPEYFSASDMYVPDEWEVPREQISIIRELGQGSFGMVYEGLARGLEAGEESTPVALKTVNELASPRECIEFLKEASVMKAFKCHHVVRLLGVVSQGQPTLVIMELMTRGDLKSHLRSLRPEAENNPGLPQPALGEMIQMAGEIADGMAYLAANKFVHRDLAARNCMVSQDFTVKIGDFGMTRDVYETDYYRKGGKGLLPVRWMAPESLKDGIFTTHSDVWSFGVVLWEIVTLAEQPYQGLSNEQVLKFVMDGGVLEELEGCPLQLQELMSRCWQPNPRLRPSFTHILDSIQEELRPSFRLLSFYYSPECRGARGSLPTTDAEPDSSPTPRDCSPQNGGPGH
Serine/threonine-protein kinase PLK1 (Homo sapiens), sequence (P53350 whole entry): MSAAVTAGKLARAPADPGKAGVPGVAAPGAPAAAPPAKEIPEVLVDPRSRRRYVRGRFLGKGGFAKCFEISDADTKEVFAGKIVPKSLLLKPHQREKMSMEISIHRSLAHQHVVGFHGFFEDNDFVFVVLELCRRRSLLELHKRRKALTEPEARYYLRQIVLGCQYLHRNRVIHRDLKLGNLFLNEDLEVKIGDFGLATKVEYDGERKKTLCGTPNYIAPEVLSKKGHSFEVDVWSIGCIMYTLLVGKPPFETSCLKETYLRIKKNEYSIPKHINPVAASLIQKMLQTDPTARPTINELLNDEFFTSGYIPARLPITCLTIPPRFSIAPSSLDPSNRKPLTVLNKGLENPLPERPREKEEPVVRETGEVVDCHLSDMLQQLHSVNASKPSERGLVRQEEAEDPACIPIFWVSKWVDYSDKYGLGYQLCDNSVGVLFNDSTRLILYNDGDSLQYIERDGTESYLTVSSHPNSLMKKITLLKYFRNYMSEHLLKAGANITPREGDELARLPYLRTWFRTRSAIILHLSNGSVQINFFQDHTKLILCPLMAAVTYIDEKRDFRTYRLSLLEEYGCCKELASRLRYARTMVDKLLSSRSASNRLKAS
Tyrosine-protein kinase Fyn (Homo sapiens), sequence (P06241 2-537 limits assumed): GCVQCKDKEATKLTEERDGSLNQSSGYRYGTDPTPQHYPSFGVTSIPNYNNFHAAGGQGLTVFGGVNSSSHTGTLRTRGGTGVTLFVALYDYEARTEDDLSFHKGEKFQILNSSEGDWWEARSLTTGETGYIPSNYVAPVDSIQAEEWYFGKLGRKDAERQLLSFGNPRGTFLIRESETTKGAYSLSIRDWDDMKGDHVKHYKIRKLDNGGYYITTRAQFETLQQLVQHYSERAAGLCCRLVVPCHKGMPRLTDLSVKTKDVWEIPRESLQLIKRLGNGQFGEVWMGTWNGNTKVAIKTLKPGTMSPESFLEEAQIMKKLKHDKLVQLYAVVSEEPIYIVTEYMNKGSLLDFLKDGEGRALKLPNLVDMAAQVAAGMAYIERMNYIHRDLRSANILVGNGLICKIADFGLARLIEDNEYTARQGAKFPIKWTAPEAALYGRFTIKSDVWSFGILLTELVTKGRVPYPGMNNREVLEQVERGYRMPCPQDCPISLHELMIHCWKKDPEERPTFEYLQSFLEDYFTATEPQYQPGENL

In the case of `c1cnn2ncc(-c3ccnc(NCCCN4CCOCC4)n3)c2c1`, the inhibition in test [1] worked out at 9.51%; in [2], 4.18%; in test [3], 3.55%; in [4] it was 9.47%; in test [5], 1.99%; in test [6], 0.01%. In addition, the inhibition is 0.07% in [7]; -0.33% in [8]; 5.17% in [9]; 2.47% in test [10]; 3.59% in test [11]; 8.43% in test [12]. Besides, the inhibition in test [13] was determined as 6.17%; in [14], 3.62%; in [15], 1.61%; in test [16] it was 4.01%; in test [17] it was 4.01%; in test [18], 2.15%. The inhibition is 0.25% in [19] and 1.02% in test [20].
Regarding `FC(F)(F)CNc1nccc(-c2cnn3ncccc23)n1`, the inhibition in [1] was determined as 0.64%; in test [2], 0.06%; in test [3], 0.65%; in [4] it was 3.92%; in test [5], 6%; in test [6] it was 2.05%. For the same compound, the inhibition in test [7] was 2.12%; in test [8] it was -4.71%; in test [9], 3.68%; in test [10], 0.85%; in test [11], 0.37%; in [12] it was 2.76%. Further, the inhibition in [13] was 2.72%; in [14], 1.46%; in test [15], 1.63%; in [16], 0.86%; in test [17], 1.21%; in test [18] it was -0.18%. The inhibition was 1.1% in [19] and -0.07% in test [20].
Consider `O=C1Nc2ccccc2/C1=C1\CCc2cc(O)ccc21`, for which the inhibition in test [1] was 8.07%; in [2], 4.12%; in test [3], 4.17%; in [4], 12.1%; in test [5], 70.6%; in [6] it was 7.22%. Also, the inhibition was 24.6% in [7]; 17.3% in [8]; 59.6% in test [9]; 5.55% in test [10]; 7.65% in [11]; 6.34% in test [12]. In addition, the inhibition in test [13] was found to be 14.6%; in [14] it was 4.61%; in test [15], 12.5%; in test [16], 7.96%; in [17], 23%; in [18], 3.81%. Moreover, the inhibition amounted to 2.83% in test [19] and 3.68% in test [20].
With `NC(=O)c1ccc2c(-c3ccnc(NCCCO)n3)c(-c3ccc(F)cc3)nn2c1`, the inhibition in test [1] was 5.15%; in [2], 3.87%; in test [3], 4.03%; in [4] it was 14%; in test [5] it was -0.97%; in test [6], 2.83%. Further, the inhibition in test [7] was 1.06%; in test [8], 5.2%; in [9], 8.64%; in test [10], 2.14%; in [11], 5.23%; in test [12], 7.1%. Further, the inhibition was found to be 15.6% in test [13]; 3.95% in test [14]; 6.12% in test [15]; 10.3% in test [16]; 6.62% in test [17]; 4.18% in [18]. The results for the inhibition in [19] and in test [20] were 4.01% and 1.32%, respectively.
`c1ccc(-c2n[nH]cc2-c2ccnc(-c3ccc(OCCn4ccnc4)cc3)c2)nc1`: the inhibition came out at 2.33% in test [1]; 1.2% in test [2]; 2.17% in test [3]; 3.26% in test [4]; 5.27% in test [5]; 5.33% in [6]. Further, the inhibition in [7] amounted to 16.4%; in test [8], 2.61%; in test [9], 11.8%; in test [10], 2.86%; in test [11], 7.07%; in [12] it was 1.8%. In addition, the inhibition is 9.8% in test [13]; 6.59% in test [14]; 2.24% in test [15]; 2.91% in test [16]; 2.56% in [17]; -0.75% in [18]. Further, the inhibition in test [19] was -0.28%; in test [20], 0.01%.

The inhibition is the change of the read-out against control, counted positive when it falls.
